# Experimental data as given in the supplement of paper PMC13380429.
# Structures can show the parent of a compound that is named as a salt. A number with no mark means an inactive call.
# System: Vero E6 infected with SARS-CoV-2
# Assay: inhibition of SARS-CoV-2 cytopathic effect; higher = more antiviral protection, active = above 15
# Settings: 48 h
SMILES,inhibition of SARS-CoV-2 cytopathic effect (1 nM),inhibition of SARS-CoV-2 cytopathic effect (8.33 nM),inhibition of SARS-CoV-2 cytopathic effect (100 nM),inhibition of SARS-CoV-2 cytopathic effect (833.33 nM),inhibition of SARS-CoV-2 cytopathic effect (10000 nM)
C[C@H](Cn1cnc2c(N)ncnc21)OCP(=O)(O)O [tenofovir],-0.47%,-2.44%,-1.27%,0.5%,0.69%
CCCCCCCCCCCCCCCCCCN(CCCCCCCCCCCCCCCCCC)CCCN(CCO)CCO [avridine],-9.9%,-6.98%,-5.76%,-5.17%,-10.1%
CCOC(=O)c1ncc2[nH]c3ccc(OCc4ccccc4)cc3c2c1COC,2.48%,0.26%,0.32%,2.46%,-5.3%
OC[C@H]1NCC[C@@H](O)[C@@H]1O [fagomine],-1.09%,1.34%,1.02%,2.42%,0.75%
Clc1ccc(N2CCN(Cc3c[nH]c4ncccc34)CC2)cc1,-0.1%,-0.31%,-2.94%,1.1%,-3.38%
O=C(c1ccc(Nc2nccc(-c3cc4ccccc4s3)n2)cc1)N1CCC(N2CCCC2)CC1,2.48%,3.16%,-1.73%,2.79%,-18.6%
O=C(O)C(Cc1ccccc1[N+](=O)[O-])=NNc1nc(-c2ccc(Cl)c(Cl)c2)cs1,4.49%,-0.65%,-1.01%,3.78%,0.02%
OB1OCc2cc(Cl)ccc21,1.12%,2.29%,2.68%,2.33%,1.07%
Cn1nc(-c2cccc(F)c2)n(C)c1=S [suritozole],3.45%,1.68%,1.49%,1.52%,1.85%
CO[C@H]1CC[C@H](N(c2cc(C3=CCCCC3)sc2C(=O)O)C(=O)[C@H]2CC[C@H](C)CC2)CC1,0.5%,0.07%,-0.07%,0.31%,0.21%
O=C(N/N=C/c1ccc(O)c(O)c1)c1cc2ccccc2cc1O [dynasore],-1.99%,1.05%,-1.82%,-0.26%,0.04%
Nc1ccc(O)c(C(=O)O)c1 [mesalazine],1.06%,-2.08%,1.03%,-1.05%,-2.08%
CN(C)CCOc1ccc(-c2nc(-c3ccncc3)c(-c3ccc4c(c3)CC/C4=N\O)[nH]2)cc1,-0.13%,-0.36%,2.34%,-0.51%,6.82%
CC(C)c1ccccc1S(=O)(=O)c1cc(N)c2ncccc2c1[N+](=O)[O-],1.33%,1.24%,0.12%,5.82%,9.31%
CC(C)(Cc1ccc2ccccc2c1)NC[C@@H](O)COc1cccc(Cl)c1C#N,-1.61%,0.41%,0.1%,2.49%,62.5% (active)
CC(=O)Nc1cccc(Nc2ncnc(N3CCC(OCc4ccc(OC(F)(F)F)cc4)CC3)n2)c1C,0.94%,-3.45%,-5.16%,-2.26%,1.6%
CN(C)CCOC(=O)C(c1ccccc1)C1(O)CCCC1 (stereo not given) [cyclopentolate],-1.73%,1.59%,-2.5%,-0.18%,-1.17%
Nc1nc(/C(=C/CC(=O)O)C(=O)N[C@@H]2C(=O)N3C(C(=O)O)=CCS[C@H]23)cs1 [ceftibuten],0.43%,2.3%,2.51%,2.04%,1.92%
O=C(O)C[C@H](O)C[C@H](O)/C=C/c1c(C2CC2)nc2ccccc2c1-c1ccc(F)cc1 [pitavastatin],1.96%,3.86%,3.12%,2.39%,6.01%
N[C@@H](C(=O)N[C@@H]1C(=O)N2C(C(=O)O)=C(Cl)CS[C@H]12)c1ccccc1 [cefaclor],-2.43%,-5.19%,1.55%,-1.09%,5.72%

SMILES,inhibition of SARS-CoV-2 cytopathic effect (1 nM),inhibition of SARS-CoV-2 cytopathic effect (8.33 nM),inhibition of SARS-CoV-2 cytopathic effect (100 nM),inhibition of SARS-CoV-2 cytopathic effect (833.33 nM),inhibition of SARS-CoV-2 cytopathic effect (10000 nM)
CNCCN(C)Cc1c[nH]nc1-c1ccc(O[C@H]2C[C@H](OCCC3CCOCC3)C2)cc1,0.46%,-0.78%,4.05%,1.11%,1.7%
NCCc1c[nH]c2ccc(C(N)=O)cc12 [5-carboxamidotryptamine],2.2%,0.54%,3.52%,15.1% (active),1.89%
CS(=O)(=O)Nc1ccc(Cc2noc(-c3ccc4[nH]cc(CCN)c4c3)n2)cc1,-2.75%,-0.95%,-2.42%,-1.18%,-1.18%
COc1c(N2C[C@@H]3CCCN[C@@H]3C2)c(F)cc2c(=O)c(C(=O)O)cn(C3CC3)c12 [moxifloxacin],1.16%,0.31%,2.33%,0.76%,1.03%
O=C1c2ccccc2C(=O)C1c1ccccc1 [phenindione],-1.88%,-1.11%,-1.06%,-1.97%,-3.42%
COC(=O)N/N=C/c1c[n+]([O-])c2ccccc2[n+]1[O-] [carbadox],-0.14%,-0.55%,0.99%,-11.6%,0.87%
OCCOc1ccc(/C(=C(/CCCl)c2ccccc2)c2ccccc2)cc1 [ospemifene],-2.23%,1.01%,3.19%,3.68%,8.11%
N=c1ccn2c(n1)O[C@H]1[C@H](O)[C@@H](CO)O[C@H]12 [Cyclocytidine HCl],1.24%,1%,0%,-0.83%,-4.27%
O=c1[nH]c(=O)n([C@H]2CCCO2)cc1F (racemic) [ftorafur],0.19%,-1.89%,6.11%,-0.34%,-2.89%
c1cc(-c2cnn3cc(-c4ccc(N5CCNCC5)cc4)cnc23)c2cccnc2c1,-0.58%,-1.57%,-4.29%,-2.22%,6.47%
N#CC(c1ccnc(OCc2ccc(CN3CCOCC3)cc2)n1)c1nc2ccccc2s1 (stereo not given),-1.68%,0.15%,1.92%,2.82%,6.87%
CN(C)Cc1c(C(=O)NCCOc2ccc(C(=O)NO)cc2)oc2ccccc12,-1.08%,3.14%,-1.35%,-15.5%,-26.9%
CN(C)[C@@H]1C(O)=C(C(N)=O)C(=O)[C@@]2(O)C(O)=C3C(=O)c4c(O)cccc4[C@@](C)(O)[C@H]3C[C@@H]12 [tetracycline],1.65%,1.27%,-0.37%,-0.82%,1.35%
Nc1ccc(C(=O)O)cc1 [potassium-p-aminobenzoate],-5.31%,-2.38%,-5.27%,-0.2%,-5%
CS(=O)(=O)c1ccc([C@@H](O)[C@@H](CO)NC(=O)C(Cl)Cl)cc1 [thiamphenicol],-1.6%,-2.5%,-3.22%,-3.59%,-2.23%
COc1ccc2nc3[nH]nc(C)c3c(NCCOCCO)c2c1,-3.38%,-2.01%,-3.28%,-0.23%,-2.9%
CC(=N)NCc1cccc(CN)c1,0.8%,-0.79%,-0.18%,1.65%,0.53%
CCC(=O)OCC(=O)[C@@]1(OC(=O)CC)[C@@H](C)C[C@H]2[C@@H]3CCC4=CC(=O)C=C[C@]4(C)[C@@]3(F)[C@@H](O)C[C@@]21C,-0.73%,0.98%,-1.61%,0.59%,-0.08%
CC(C)(CC(=O)N1CCCC1)NCC(=O)N1C[C@@H](F)C[C@H]1C#N,1.83%,0.33%,-0.99%,-1.3%,-0.94%
CCOc1cccc(NC(=O)c2ccc(N3CCCC3)c(C(F)(F)F)c2)c1,0.59%,-0.15%,-0.42%,-1.65%,-2.63%
